A short description of assay [1]: NS1 protein of Zika virus - qHTS assay to identify small molecule inhibitors in human HEK 293 cells (AID 1347053).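 Further: series mostly up to about 46 µM; plate controls were infected untreated cells for no effect and uninfected cells for full effect; nearly all actives have a fitted effect of over 55% in size.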 The method, boiled down:
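HEK 293 cells pretreated with compound for 1 h, then infected with ZIKV MR766 (MOI 0.5) for 24 h at 37 C. NS1 detected by TR-FRET with two anti-NS1 antibodies; normalized to uninfected (0%) and infected (100%) wells.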
A general note: Quantitative high-throughput screening tests each substance at several concentrations.

A short description of assay [2]: qHTS of pediatric cancer cell lines to identify multiple opportunities for drug repurposing: Primary screen for TC32 cells (AID 1347089). Further: on the % scale 0 is the no-effect control and ±100 the full control effect; nearly all actives have a fitted effect of over 60% in size. An outline of the steps:
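In the primary qHTS, MIPE compounds were tested at 11 concentrations (0.78 nM to 46 µM) and NPC compounds at 8 (0.59 nM to 46 µM) on TC32 cells for 48 h. CellTiter-Glo luminescence gave viability.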

Assay [3] in a line: qHTS of pediatric cancer cell lines to identify multiple opportunities for drug repurposing: Primary screen for DAOY cells (AID 1347090).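 Further: series mostly up to about 46 µM; plate controls were DMSO for no effect and bortezomib for full effect; nearly all actives have a fitted effect of over 55% in size.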 An outline of the steps: (§1)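 Eight- or eleven-point concentration series, 48 h treatment at 37 degrees C in growth media; readout CellTiter-Glo luminescence. Potency and efficacy were taken from the concentration-response curves.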
A short description of assay [4]: qHTS of pediatric cancer cell lines to identify multiple opportunities for drug repurposing: Primary screen for SJ-GBM2 cells (AID 1347091).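 Further: plate controls were DMSO neutral control for no effect and bortezomib for full effect.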 An outline of the steps:
as §1

Assay [5] can be described thus: qHTS of pediatric cancer cell lines to identify multiple opportunities for drug repurposing: Primary screen for A673 cells (AID 1347092). Further: on the % scale 0 is the no-effect control and ±100 the full control effect; nearly all actives have a fitted effect of over 45% in size. The method, boiled down:
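48 h compound exposure, A673, 500-1,000 cells/well, 37 degrees C/5% CO2. MIPE: 11-point, 0.78 nM-46 µM; NPC: 8-point, 0.59 nM-46 µM (final). Readout CellTiter-Glo luminescence after 15 min RT.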

The nature of assay [6]: qHTS of pediatric cancer cell lines to identify multiple opportunities for drug repurposing: Primary screen for BT-37 cells (AID 1347094).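 Further: series mostly up to about 57 µM; plate controls were DMSO for no effect and bortezomib for full effect.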 The method, boiled down:
(§2)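 Quantitative HTS format: each compound titrated (MIPE 11 points from 0.78 nM, NPC 8 points from 0.59 nM) onto cells plated 5 hours earlier. After 48 h at 37 degrees C, CellTiter-Glo luminescence was recorded.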

Assay [7] is described as follows: qHTS of pediatric cancer cell lines to identify multiple opportunities for drug repurposing: Primary screen for NB-EBc1 cells (AID 1347095).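 Further: plate controls were DMSO neutral control for no effect and bortezomib for full effect.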 An outline of the steps: as §2
Assay [8] in a line: qHTS of pediatric cancer cell lines to identify multiple opportunities for drug repurposing: Primary screen for U-2 OS cells (AID 1347096).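 Further: plate controls were DMSO wells for no effect and bortezomib positive control wells for full effect; nearly all actives have a fitted effect of over 50% in size.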 An outline of the steps: (§3)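 Cells (500-1,000/well) in growth media were settled 5 h at 37 degrees C, then given compounds for 48 h. Viability was read as CellTiter-Glo luminescence. Primary runs used MIPE at 11 points (0.78 nM-46 µM) and NPC at 8 points (0.59 nM-46 µM); follow-ups used 11 points.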

A short description of assay [9]: qHTS of pediatric cancer cell lines to identify multiple opportunities for drug repurposing: Primary screen for Saos-2 cells (AID 1347097). Further: on the % scale 0 is the no-effect control and ±100 the full control effect; nearly all actives have a fitted effect of over 40% in size. The method, boiled down: as §2
Assay [10] in a line: qHTS of pediatric cancer cell lines to identify multiple opportunities for drug repurposing: Primary screen for SK-N-SH cells (AID 1347098).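 Further: DMSO served as neutral control and bortezomib at 2.3 µM as positive control; on the % scale 0 is the no-effect control and ±100 the full control effect; nearly all actives have a fitted effect of over 65% in size.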 An outline of the steps:
(§4)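 Cells (500-1,000/well) rested 5 h, then received compounds for 48 h; metabolically active cells were measured by CellTiter-Glo luminescence. Final concentrations spanned up to 46 µM (MIPE, 11-point) or 0.59 nM-46 µM (NPC, 8-point) in primary screens, 11-point in follow-ups.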

Assay [11] can be described thus: qHTS of pediatric cancer cell lines to identify multiple opportunities for drug repurposing: Primary screen for NB1643 cells (AID 1347099).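 Further: plate controls were DMSO neutral control for no effect and bortezomib positive control for full effect; nearly all actives have a fitted effect of over 50% in size.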 An outline of the steps: as §2
A short description of assay [12]: qHTS of pediatric cancer cell lines to identify multiple opportunities for drug repurposing: Primary screen for LAN-5 cells (AID 1347100).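 Further: plate controls were DMSO neutral control for no effect and bortezomib positive control for full effect.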 An outline of the steps: as §3
Assay [13] can be described thus: qHTS of pediatric cancer cell lines to identify multiple opportunities for drug repurposing: Primary screen for Rh18 cells (AID 1347102). Further: on the % scale 0 is the no-effect control and ±100 the full control effect; nearly all actives have a fitted effect of over 65% in size. The method, boiled down: as §3
The nature of assay [14]: qHTS of pediatric cancer cell lines to identify multiple opportunities for drug repurposing: Primary screen for RD cells (AID 1347104).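 Further: plate controls were DMSO for no effect and bortezomib for full effect; nearly all actives have a fitted effect of over 55% in size.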 The method, boiled down:
as §2

The nature of assay [15]: qHTS of pediatric cancer cell lines to identify multiple opportunities for drug repurposing: Primary screen for SK-N-MC cells (AID 1347093).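 Further: series mostly up to about 46 µM; plate controls were DMSO neutral control for no effect and bortezomib for full effect.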 The method, boiled down: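 Metabolically active cells were quantified by ATP-dependent luminescence (CellTiter-Glo, 15 min at room temperature) following 48 h treatment. Cells had been plated at 500-1,000 per well and settled for 5 h beforehand.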

Assay [16] is described as follows: qHTS of pediatric cancer cell lines to identify multiple opportunities for drug repurposing: Primary screen for BT-12 cells (AID 1347101).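 Further: plate controls were DMSO for no effect and bortezomib positive control for full effect; nearly all actives have a fitted effect of over 25% in size.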 The method, boiled down:
as §4

The nature of assay [17]: qHTS of pediatric cancer cell lines to identify multiple opportunities for drug repurposing: Primary screen for OHS-50 cells (AID 1347103). Further: nearly all actives have a fitted effect of over 40% in size. Further: potency means the concentration at half of the fitted maximal effect.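 On activity change, negative = cytotoxic: plate controls were DMSO neutral control for no effect and bortezomib positive control for full effect.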 The method, boiled down: as §4

Records with an inconclusive call do not appear. Unmarked numbers belong to inactive results. Activity calls are given as the source filed them. The call rests on the fitted dose curve; in most records, active means well fitted curve in the direction sought with a large enough effect; inconclusive means small, poorly fitted or top-dose-only effect, or another doubt; inactive means no such curve, though single readings can be large; an effect the other way counts as inactive or inconclusive.

As for `C[C@]12CCC(=O)C=C1[C@@H]1C[C@@H]1[C@H]1[C@@H]3[C@@H]4C[C@@H]4[C@@]4(CCC(=O)O4)[C@@]3(C)CC[C@@H]12`, the Potency result in assay [1], in assay [2], in [3], in [4], in [5] and in assay [6] was “inactive” each time. In addition, the Potency result in assay [7], in assay [8], in [9], in assay [10], in assay [11] and in assay [12] was “inactive” in each case. Moreover, the Potency entry in assay [13] and in assay [14] was “inactive” each time.

For `Cc1cc2c(cc1CC(=O)c1sccc1S(=O)(=O)Nc1onc(C)c1Cl)OCO2`, the Potency entry in assay [1], in assay [2], in [3], in assay [4], in assay [5] and in assay [15] was “inactive” each time. Also, the Potency entry in [6], in assay [8], in assay [9], in [10], in assay [12] and in [16] was “inactive” in each case. In addition, the Potency entry in assay [13], in assay [17] and in assay [14] was “inactive” each time.

As for `CC1=C(C(=O)O)N2C(=O)[C@@H](NC(=O)[C@H](N)c3ccc(O)cc3)[C@H]2SC1`, the Potency entry in assay [1], in assay [2], in assay [3], in assay [4], in [5] and in assay [6] was “inactive” each time. In addition, the Potency entry in [7], in assay [8], in assay [9], in assay [10], in assay [12] and in assay [16] was “inactive” in each case. The Potency entry in assay [13] and in assay [14] was “inactive” in each case.

On to `Cc1onc(-c2c(Cl)cccc2Cl)c1C(=O)N[C@@H]1C(=O)N2[C@@H]1SC(C)(C)[C@@H]2C(=O)O`, for which the Potency result in assay [1], in assay [2], in assay [3], in [4], in assay [5] and in assay [6] was “inactive” each time. Besides, the Potency entry in assay [7], in assay [8], in assay [9], in assay [10], in assay [11] and in [12] was “inactive” each time. For the same molecule, the Potency entry in assay [16], in [13] and in [14] was “inactive” in each case.

For the molecule `CNCC[C@@H](Oc1ccccc1C)c1ccccc1`, the Potency result in [1], in [2], in [3], in assay [4], in assay [15] and in assay [6] was “inactive” in each case. The Potency entry in [7], in [8], in assay [10], in assay [11], in assay [12] and in [16] was “inactive” in each case. The Potency result in assay [13] and in assay [14] was “inactive” throughout.

Take `OC[C@@H](O)[C@@H](O[C@@H]1O[C@H](CO)[C@H](O)[C@H](O)[C@H]1O)[C@H](O)[C@@H](O)CO`: the Potency entry in [1], in assay [2], in assay [3], in assay [4], in assay [5] and in assay [6] was “inactive” throughout. Further, the Potency entry in assay [8], in assay [9], in assay [10], in assay [11], in assay [12] and in [16] was “inactive” in each case. Moreover, the Potency entry in assay [13], in assay [17] and in [14] was “inactive” each time.

Regarding `NCCCC[C@H](N[C@@H](CCc1ccccc1)C(=O)O)C(=O)N1CCC[C@H]1C(=O)O`, the Potency result in [1], in assay [2], in assay [3], in [4], in assay [5] and in assay [6] was “inactive” in each case. The Potency entry in [8], in assay [9], in assay [10], in assay [16], in assay [13] and in assay [14] was “inactive” throughout.

Turning to `CCn1cc(C(=O)O)c(=O)c2cnc(N3CCCC3)nc21`, the activity change, negative = inhibition in assay [1] was -25.1% [at 9.2 µM]. The activity change, negative = cytotoxic is 4.83% [at 9.17 µM] in assay [2]; -3.72% [at 9.22 µM] in assay [3]; -2.71% [at 9.22 µM] in assay [4]; -17.7% [at 9.22 µM] in assay [5]; 0.276% [at 11.5 µM] in assay [6]; -3.37% [at 9.22 µM] in assay [7]. Further, the activity change, negative = cytotoxic is 4.46% [at 9.22 µM] in assay [8]; 0.0364% [at 9.22 µM] in [9]; -2.09% [at 9.22 µM] in assay [12]; 1.9% [at 11.5 µM] in assay [16]; 15.8% [at 9.22 µM] in [13]; -0.536% [at 11.5 µM] in assay [17].

With `CCCOC(C(=O)OC1CCN(C)CC1)(c1ccccc1)c1ccccc1`, the Potency result in assay [1], in assay [2], in [3], in assay [4], in assay [5] and in assay [15] was “inactive” in each case. The Potency entry in [8], in [11] and in assay [16] was “inactive” each time. Further, the Potency in [17] was 27.6 µM (active).

Consider `CC(=O)[C@H]1CC[C@H]2[C@@H]3C[C@H](C)C4=CC(=O)CC[C@]4(C)[C@H]3[C@@H](O)C[C@]12C`, for which the Potency entry in assay [1], in [2], in assay [3], in [4], in [5] and in assay [6] was “inactive” in each case. Further, the Potency result in assay [8], in assay [9], in assay [10], in [11], in [12] and in assay [13] was “inactive” throughout. In addition, the Potency result in assay [14] is “inactive”.

Consider `CC(=O)OCC(=O)[C@@]1(OC(C)=O)[C@@H](C)C[C@H]2[C@@H]3C[C@H](F)C4=CC(=O)C=C[C@]4(C)[C@@]3(F)[C@@H](O)C[C@@]21C`, for which the Potency result in [1], in assay [2], in [3], in assay [4], in assay [5] and in assay [15] was “inactive” in each case. Also, the Potency entry in [6], in assay [8], in assay [9], in assay [10], in assay [12] and in assay [16] was “inactive” throughout. Besides, the Potency result in [13] and in [14] was “inactive” in each case.

For the molecule `C[C@]12CC[C@@H]3c4ccc(O)cc4CC[C@H]3[C@@H]1C[C@@H](O)[C@@H]2O`, the Potency entry in assay [1], in [2], in assay [3], in assay [4], in assay [5] and in [6] was “inactive” in each case. The Potency entry in assay [8], in assay [9], in assay [10], in assay [11], in [12] and in [16] was “inactive” each time. The Potency entry in [13] and in assay [14] was “inactive” in each case.

In the case of `O=C1OCCN1/N=C/c1ccc([N+](=O)[O-])o1`, the Potency result in assay [1], in assay [2], in assay [3], in [4], in assay [15] and in assay [6] was “inactive” throughout. The Potency entry in [7], in assay [8], in assay [9], in assay [11], in assay [16] and in assay [13] was “inactive” each time. For the same molecule, the Potency result in assay [17] was “inactive”.

With `C[C@]12CCC(=O)C=C1CC[C@H]1[C@@H]3CC[C@](O)(C(=O)CO)[C@@]3(C)C[C@H](O)[C@@]12F`, the Potency entry in assay [1], in assay [2], in assay [3], in [4], in assay [5] and in assay [6] was “inactive” each time. Further, the Potency result in assay [7], in [8], in assay [9], in [10], in assay [11] and in [12] was “inactive” throughout. The Potency entry in [16] and in [13] was “inactive” in each case.

Take `NCCc1ccn[nH]1`: the Potency entry in [1], in [2], in assay [3], in assay [4], in assay [5] and in [6] was “inactive” each time. Moreover, the Potency entry in assay [8], in assay [9], in [10], in assay [11], in [12] and in assay [16] was “inactive” each time. In addition, the Potency entry in assay [13], in assay [17] and in [14] was “inactive” in each case.

Source of the values: PubChem BioAssay (NCATS).
